# PubChem BioAssay AID590 (National Center for Advancing Translational Sciences (NCATS), 2007)
# Screen size: about 59,000 compounds; about 6,500 (11%) were called active. Not shown: some 15% with an inconclusive outcome. No stated cut-off is given here; in the data, active means max dye-equivalent concentration above about 10 nM; inconclusive means mostly about 1.1 nM to 9.6 nM; inactive means weaker than that. Many of the other results were omitted from the sample, so actives are more common in it than they were.
# Test: qHTS Assay for Spectroscopic Profiling in A350 Spectral Region
# Details: Compound autofluorescence, 340/450 nm, Alexa 350 dye-equivalents; stronger effect = higher value
row,Compound,max dye-equivalent concentration
1,O=C(N1CCOCC1)N1CCOCC1,inactive
2,c1ccc(-c2cn3cccnc3n2)cc1,4800 nM (active)
3,COc1ccccc1N1CCN(C(=O)CN(Cc2ccc(Cl)cc2)S(C)(=O)=O)CC1,inactive
4,CCON=C1C(C)(C)C(C)(C)C(C)(C)C1(C)C,inactive
5,CCCOc1ccc(/C(O)=C2/C(=O)C(=O)N(CCN(C)C)C2c2ccc(OC)c(OC)c2)cc1 (centres undefined),inactive
6,COc1ccc(C(=O)CSc2nnc(COc3ccccc3)n2Cc2ccco2)cc1,inactive
7,CC(Oc1ccc(Cl)cc1)C(=O)Nc1ncccn1 (centres undefined),inactive
8,CC1CCCC(NC(=O)CSc2nccn2C)C1C (centres undefined),inactive
9,COc1cc(-c2noc(C3CCCN(S(=O)(=O)c4cccc(Cl)c4)C3)n2)cc(OC)c1OC (centres undefined),inactive
10,O=C(NCc1ccccn1)c1cc2ccccc2oc1=O,21 nM (active)
11,CCOc1cc(-c2noc(CCC(=O)N3CCOCC3)n2)ccc1OC,inactive
12,COc1ccc(OC)c(NC(=O)CCN2CCC(C)CC2)c1,inactive
13,COc1ccc(CC(=O)Nc2ccc(-c3nnc(-c4ccc(C)cc4)o3)cc2)cc1,inactive
14,CC(=O)N1CCC2(CCCN(Cc3ccccc3)C2)CC1,inactive
15,O=C(O)CCCc1ccccc1,inactive
16,CCOC(=O)c1sc(=S)n(-c2cccc(OC)c2)c1N,inactive
17,CCn1c(CNc2ccc(OC)cc2)nnc1SCC(=O)c1ccc(OC)cc1,inactive
18,CC(=O)/C(C)=N\O,inactive
19,N=c1c2c3c(sc2ncn1CCCN1CCOCC1)CCCCC3,inactive
20,COc1cc(C(=O)Nc2oc(-c3ccccc3)c(-c3ccccc3)c2C#N)cc(OC)c1OC,11 nM (active)
21,O=C(COC(=O)c1ccc(Oc2ccccc2)cc1)Nc1nnc(-c2ccccc2)o1,inactive
22,N#CC(C(=O)c1ccc(S(=O)(=O)N2CCCCCC2)cc1)c1nc2ccccc2[nH]1 (centres undefined),52 nM (active)

row,Compound,max dye-equivalent concentration
1,COc1ccc(N2C(=O)CC(N3CCC(C(N)=O)CC3)C2=O)cc1 (centres undefined),inactive
2,CCC(=O)Nc1cccc(NC(=O)CSc2nnnn2C2CCCC2)c1,inactive
3,CCCCCn1c(SCCC(C)C)nc2c1c(=O)[nH]c(=O)n2C,inactive
4,COc1ccc(OCc2ccc(-c3nc4ccccc4c(=O)n3N)o2)cc1,inactive
5,CCc1c(C)sc(NC(=O)c2ccc(Br)o2)c1C(=O)OC,190 nM (active)
6,COC(=O)N1CCC2(CCCN(Cc3ccccc3OC)C2)CC1,inactive
7,COc1ccc(CNc2ncncc2-c2ccccc2C)c(OC)c1,inactive
8,CCNS(=O)(=O)c1ccc(NC(=O)Nc2cccc(OC)c2)cc1,inactive
9,Cc1cc(=O)oc(C)c1C(=O)NC1CC(C)(C)NC(C)(C)C1,inactive
10,O=C(Nc1nc2cc3c(cc2s1)OCCO3)c1cccc(S(=O)(=O)N2CCOCC2)c1,15 nM (active)
11,O=C(OCC(=O)N1CCCC1)c1ccco1,inactive
12,Cc1cc(C(F)(F)F)n2ncc(-c3ccccc3)c2n1,12 nM (active)
13,Cc1ccc(S(=O)(=O)N2CCC(C(=O)OCC(=O)N3CC(=O)Nc4ccccc43)CC2)cc1,inactive
14,Cc1ccc(O)c(NC(=O)COc2cc(C)ccc2C)c1,inactive
15,Cc1ccc(C2(c3ccc(C)cc3)NC(=O)N(Cc3c(C)noc3C)C2=O)cc1,inactive
16,COc1ccc(C(=O)CSc2nccc(=O)[nH]2)cc1,inactive
17,O=C1C=C(NCCNc2c(F)c(F)c(CO)c(F)c2F)CCC1,inactive
18,COc1cccc(-c2nc(Nc3ccncc3)c3ccccc3n2)c1,inactive
19,Cc1ccccc1-c1nc(N(C)Cc2ccco2)c2ccccc2n1,inactive
20,OC(COc1cccc2ccccc12)CN1CCN(c2ccccn2)CC1 (centres undefined),inactive
21,C=CCn1c(C)cc(C(=O)CN2C(=O)c3ccccc3C2=O)c1C,inactive
22,Cc1cc2c(cc1C)NC1=C(N2)O[C@H](c2c[nH]c3ccc(COc4ccccc4)cc23)C1=O,inactive

row,Compound,max dye-equivalent concentration
1,Cc1cc(C)cc(OCc2nnc(SCC(=O)OC3CCCCC3)o2)c1,inactive
2,Cc1ccc(C(=O)Nc2ccccc2C(=O)NC2CCCCC2)cc1S(=O)(=O)N1CCOCC1,inactive
3,O=C(CN(Cc1ccccc1)C(=O)c1ccc2c(c1)OCCO2)NCc1ccc2c(c1)OCO2,inactive
4,O=C(Nc1ccc2c(c1)OCCO2)c1ccncc1,inactive
5,CC(C)(C)n1nnnc1C(c1ccc2ncccc2c1)N1CCSCC1 (centres undefined),inactive
6,O=C(NCCc1ccco1)c1nn(Cc2ccccc2)c(=O)c2ccccc12,inactive
7,CCCc1[nH]nc2c1C(c1ccc(OC)c(Cn3nc(C)c(Br)c3C)c1)C(C#N)=C(N)O2 (centres undefined),inactive
8,CCCN(CCC)CCNC(=O)c1cc2c(C)nc3ccccc3c2o1,18 nM (active)
9,CCOc1ccccc1NC(=O)CCN1CCN(S(=O)(=O)c2ccc(OC)cc2)CC1,inactive
10,O=C1c2ccccc2C(=O)N1CCc1nn[nH]n1,inactive
11,CC(C)NS(=O)(=O)c1ccc(CCC(=O)N2CCOCC2)cc1,inactive
12,CC1(N2CCOCC2)CC2(O)C(=[N+]1[O-])CCc1nonc12 (centres undefined),inactive
13,O=C(CSc1nc(-c2ccco2)cc(C(F)(F)F)n1)NCc1cccs1,inactive
14,COc1ccc(CC(=O)Nc2c3c(nn2-c2cccc(Cl)c2)CS(=O)C3)cc1 (centres undefined),inactive
15,N#Cc1c2c(c(-c3ccccc3)[nH]c1=O)CCCC2,20 nM (active)
16,Cc1ccc(C(C(=O)NC2CCCC2)N(Cc2ccco2)C(=O)CCC(=O)Nc2ccccn2)cc1 (centres undefined),inactive
17,CCC1=C(C(=O)OC)C(c2cc(OC)ccc2OC)C(C#N)=C(N)O1 (centres undefined),inactive
18,O=C(CSc1nnc(-c2cccs2)n1-c1ccccc1)NCc1ccco1,11 nM (active)
19,CSCCC1NC2(C(=O)Nc3ccc(Cl)cc32)[C@@H]2C(=O)N(C3CCCC3)C(=O)[C@H]12 (some centres undefined),inactive
20,CCC[C@H]1C(=O)N2C(N(C)C)=Nc3ccc(C)cc3N2C1=O,inactive
21,CCCCN(CCCC)C(=O)CCS(=O)(=O)c1ccc2c(c1)n(C)c(=O)c(=O)n2C,inactive
22,Cc1ccc2nc(CC(=O)c3ccc4ccccc4c3)c(=O)[nH]c2c1,inactive

row,Compound,max dye-equivalent concentration
1,Cc1ccc(-n2nc3cc(Cl)c(NC(=O)c4ccco4)cc3n2)cc1,52 nM (active)
2,Cc1cccc(NC(=O)CSc2nc3c(c(=O)[nH]2)CCC3)c1C,inactive
3,O=C(NCc1ccccn1)c1cnc2sccn2c1=O,inactive
4,Cc1noc(C)c1CSc1nc2cc(S(=O)(=O)N3CCOCC3)ccc2o1,inactive
5,CC(=O)c1c(N2CCOCC2)nc(=S)n(-c2cc(C)ccc2C)c1C,inactive
6,O=C(CN(CC1CCCO1)C(=O)CNS(=O)(=O)c1ccccc1)NCc1ccccc1 (centres undefined),inactive
7,O=C(c1ccc([N+](=O)[O-])cc1)[C@@H](Br)[C@@H](Br)c1ccnc2ccccc12,inactive
8,Cc1ccc(S(=O)(=O)N2CCCC2CO)cc1 (centres undefined),inactive
9,O=C1CC(c2cccc(Br)c2)C2=C(CCCC2=O)N1 (centres undefined),44 nM (active)
10,O=C1c2ccccc2C(O)N1Cc1ccccc1 (centres undefined),26 nM (active)
11,Cc1ccc2cc(C#N)c(SCC(=O)NCC3CCCO3)nc2c1C (centres undefined),inactive
12,Cc1ccccc1OCCC(=O)Nc1c(C)n(C)n(-c2ccccc2)c1=O,inactive
13,CCN1C(=O)C(C(=O)NC(C)c2ccccc2)C2CC1(C)Oc1ccccc12 (centres undefined),inactive
14,c1coc(CNc2ncnc3ccccc23)c1,inactive
15,CCCCn1c(SCC(=O)NCC2CCCO2)nc2ccc(N3CCOCC3)cc2c1=O (centres undefined),71 nM (active)
16,CCOc1ccccc1Nc1nnc(SCC(=O)Nc2cc(C)on2)s1,inactive
17,COCCN1Cc2cccc(C(=O)Nc3ccccc3OC)c2C1=O,inactive
18,O=C(NC1CCCCC1)c1ccc2c(=O)n(CC3CCCO3)c(=O)[nH]c2c1 (centres undefined),15 nM (active)
19,CN(C)c1nc2n(c(=O)n1)CCO2,inactive
20,O=P(O)(CP(=O)(c1ccccc1)c1ccccc1)c1ccccc1,inactive
21,C=C(C)COc1ccc(-c2n[nH]c(C)c2-c2ccccc2OC)c(O)c1,inactive
22,Cc1cc(C(=O)COC(=O)CCCN2C(=O)c3ccccc3C2=O)c(C)n1C,inactive

row,Compound,max dye-equivalent concentration
1,COc1ccc(NC(=O)c2c(C)oc3c2CCCC3)cc1,inactive
2,CCN1C(=O)/C(=C\N2CCN(c3cccc(Cl)c3)CC2)SC1=S,inactive
3,Cc1cc(C)c(C#N)c(SCS(=O)c2ccc(C(C)(C)C)cc2)n1 (centres undefined),inactive
4,CC(C)Cn1c(N)c(C(=O)NCc2cccs2)c2nc3ccccc3nc21,350 nM (active)
5,CN(C)CCCn1c(N)c(C#N)c2nc(C#N)c(C#N)nc21,620 nM (active)
6,COc1ccc(CCNC(=O)C2CCN(c3nn4c(=O)cc(C)nc4s3)CC2)cc1OC,inactive
7,Cn1c(=O)[nH]c(=O)c2c1nc(N(CCO)Cc1ccccc1)n2Cc1ccccc1Cl,inactive
8,CCCC(=O)Nc1ccc(Cl)c(NC(=O)c2ccc(Br)o2)c1,inactive
9,CCCN1Cc2cccc(C(=O)NCc3ccccc3)c2C1=O,inactive
10,CN(C)CCSS(=O)(=O)O,inactive
11,COc1ccc(CCn2c(-c3ccco3)nc3nc4ccccc4nc32)cc1OC,11 nM (active)
12,CCS(=O)(=O)N1CCCC(C(=O)NCCCN(C)Cc2ccccc2)C1 (centres undefined),inactive
13,CC(=O)Oc1ccc2c(C)c(CC(C)O)c(=O)oc2c1 (centres undefined),21000 nM (active)
14,CN(C)CCNC(CC(=O)Nc1ccc(Cl)c(Cl)c1)C(=O)O (centres undefined),inactive
15,Cc1ccccc1NC(=O)CNc1ccccc1N1CCCCC1,inactive
16,Cn1c(=O)cc(OCCCC(=O)N2CCN(c3ccccn3)CC2)c2ccccc21,inactive
17,O=C1c2cccc3cccc(c23)N1CN1CCN(c2ccccn2)CC1,16 nM (active)
18,Cc1ccnc(N2CCCC(C(=O)Nc3cc(F)ccc3C)C2)n1 (centres undefined),inactive
19,Cc1ccc(C(=O)N2CCCCCC2)cc1Br,inactive
20,CC(C)C[C@H](NC(=O)[C@@H]1O[C@H]1C(=O)O)C(=O)NCCCCN=C(N)N,inactive
21,Fc1ccccc1OCCCCn1cncn1,inactive
